Records with an inconclusive call do not appear. Active and inactive are the calls of the source. Rule for the calls, unless noted: active = hit-call score of the fitted dose curve at least 0.9, where 1 is the maximum; inconclusive = response in the unintended direction; inactive = score below 0.9.
Tests used:
[1] = biological target: Glucocorticoid receptor (Homo sapiens) (UniProt P04150); assay: ATG_GR_TRANS: Attagene TRANS-FACTORIAL HepG2 Assay for human Glucocorticoid Receptor (GR) (AID 2282978); conditions: HepG2 Attagene TRANS GR reporter, mRNA transcription;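 note: activators score as hits since higher reporter transcript over DMSO is fitted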
Procedure, shortened: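 Fluorescent capillary-electrophoresis quantitation of reporter mRNA is the readout, taken 24 h after dosing human HepG2 cells carrying transiently transfected GAL4-UAS reporter units activated by chimeric NR-GAL4 fusions; activity scored as induction over DMSO.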

[2] = ATG_M_06_TRANS: Attagene TRANS-FACTORIAL HepG2 Assay for M06 Transcription Factor (Internal Marker) (AID 2282983); conditions: HepG2 Attagene TRANS M06 internal marker reporter
Procedure, shortened: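 Background control endpoint: reporter mRNA from transiently transfected HepG2 after 24 h dosing, detected by RT-PCR with capillary electrophoresis fluorescence. Analysed for gain versus DMSO.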

[3] = ATG_M_32_TRANS: Attagene TRANS-FACTORIAL HepG2 Assay for M32 Transcription Factor (Internal Marker) (AID 2282984); conditions: HepG2 Attagene TRANS M32 internal marker reporter
Procedure, shortened: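 Fluorescence-detected mRNA induction, HepG2 liver cells, 24 h after dosing. Multiple GAL4-UAS reporter units introduced by transient transfection; background-control endpoint analysed for gain of signal against DMSO.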

[4] = biological target: Nuclear receptor subfamily 4 group A member 2 (Homo sapiens) (UniProt P43354); assay: ATG_NURR1_TRANS: Attagene TRANS-FACTORIAL HepG2 Assay for human Nuclear Receptor Related Protein 1 (NURR1) (AID 2282985); conditions: HepG2 Attagene TRANS reporter, mRNA readout
Procedure, shortened: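 Chimeric NR-Gal4 proteins were expressed in human HepG2 cells bearing GAL4-UAS reporter units, and induced reporter mRNA was quantified 24 h post-dosing by RT-PCR and capillary electrophoresis.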

[5] = biological target: Transcriptional activator Myb (Homo sapiens) (UniProt P10242); assay: ATG_Myb_CIS: Attagene CIS-FACTORIAL HepG2 Assay for human Myeloblastosis (Myb) Proto-Oncogene Transcription Factor (AID 2282986; active = hit-call score of the fitted dose curve at least 0.9, where 1 is the maximum; inactive = score below 0.9); conditions: HepG2 Attagene CIS-FACTORIAL Myb reporter transcription; actives raise or lower the signal
Procedure, shortened: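 Reporter transcript levels, quantified by fluorescent RT-PCR and capillary electrophoresis, serve as the read-out. Transfected HepG2 cells carrying cis-promoter reporter units are dosed for 24 hours, and curves are fitted bidirectionally against DMSO controls.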

[6] = biological target: Oxysterols receptor LXR-beta (Homo sapiens) (UniProt P55055); assay: ATG_LXRb_TRANS: Attagene TRANS-FACTORIAL HepG2 Assay for human Liver X Receptor beta (LXRb) (AID 2282981); conditions: HepG2 Attagene TRANS GAL4-LXRb reporter, mRNA
Procedure, shortened: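 Liver-derived HepG2 cells transfected with Gal4-responsive reporters were dosed for 24 h. Activation was scored as rise in reporter mRNA, by RT-PCR and capillary electrophoresis, above DMSO baseline.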

[7] = biological target: Hepatocyte nuclear factor 4-alpha (Homo sapiens) (UniProt P41235); assay: ATG_HNF4a_TRANS: Attagene TRANS-FACTORIAL HepG2 Assay for human Hepatocyte Nuclear Factor 4 alpha (HNF4a) (AID 2282982); conditions: HepG2 HNF4a transactivation reporter, mRNA readout
Procedure, shortened: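 Using HepG2 liver cells transfected with GAL4-UAS reporter units, chemical-induced mRNA increases were assessed after 24 hours. Fluorescent RT-PCR fragments were separated by capillary electrophoresis and compared with DMSO negative controls.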

[8] = biological target: Oxysterols receptor LXR-alpha (Homo sapiens) (UniProt Q13133); assay: ATG_LXRa_TRANS: Attagene TRANS-FACTORIAL HepG2 Assay for human Liver X Receptor alpha (LXRa) (AID 2282980); conditions: HepG2 Attagene TRANS reporter, LXRa transactivation
Procedure, shortened: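 Transfect HepG2 with GAL4-UAS multiplex reporter constructs (TRANS format, chimeric receptor-GAL4); treat 24 h; extract RNA, reverse-transcribe, PCR-amplify, FAM-label, HpaI-digest; resolve fragments by capillary electrophoresis. Upward response vs DMSO.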

[9] = biological target: Bile acid receptor (Homo sapiens) (UniProt Q96RI1); assay: ATG_FXR_TRANS: Attagene TRANS-FACTORIAL HepG2 Assay for Farnesoid X Receptor (FXR) (AID 2282979); conditions: HepG2 Attagene TRANS FXR-GAL4 reporter transcription;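 note: hits raise reporter mRNA above DMSO so AC50 marks FXR activation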
Procedure, shortened: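 Transient transfection of HepG2 with multiplexed GAL4-UAS reporter units; exogenous FXR-GAL4 chimera. Dose 24 h → TriZol RNA → oligo(dT) RT → PCR, 6-FAM primer extension, HpaI cut → CE. Gain vs DMSO.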

Measured: AC50

Chain of Oxysterols receptor LXR-alpha (Homo sapiens) (Q13133 whole entry, looked up, the tested form may be a part): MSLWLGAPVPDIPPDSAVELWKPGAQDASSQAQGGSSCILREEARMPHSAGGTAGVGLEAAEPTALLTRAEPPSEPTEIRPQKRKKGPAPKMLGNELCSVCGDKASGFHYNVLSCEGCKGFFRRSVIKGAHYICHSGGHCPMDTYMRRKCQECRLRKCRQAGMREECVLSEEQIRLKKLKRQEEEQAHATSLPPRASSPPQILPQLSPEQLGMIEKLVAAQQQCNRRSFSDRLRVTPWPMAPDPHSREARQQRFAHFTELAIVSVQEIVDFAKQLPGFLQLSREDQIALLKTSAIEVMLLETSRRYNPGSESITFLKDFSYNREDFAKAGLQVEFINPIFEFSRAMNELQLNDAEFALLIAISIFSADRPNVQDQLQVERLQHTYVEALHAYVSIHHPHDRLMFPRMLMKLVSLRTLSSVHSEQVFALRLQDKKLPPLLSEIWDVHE
Chain of Hepatocyte nuclear factor 4-alpha (Homo sapiens) (P41235 whole entry, looked up, the tested form may be a part): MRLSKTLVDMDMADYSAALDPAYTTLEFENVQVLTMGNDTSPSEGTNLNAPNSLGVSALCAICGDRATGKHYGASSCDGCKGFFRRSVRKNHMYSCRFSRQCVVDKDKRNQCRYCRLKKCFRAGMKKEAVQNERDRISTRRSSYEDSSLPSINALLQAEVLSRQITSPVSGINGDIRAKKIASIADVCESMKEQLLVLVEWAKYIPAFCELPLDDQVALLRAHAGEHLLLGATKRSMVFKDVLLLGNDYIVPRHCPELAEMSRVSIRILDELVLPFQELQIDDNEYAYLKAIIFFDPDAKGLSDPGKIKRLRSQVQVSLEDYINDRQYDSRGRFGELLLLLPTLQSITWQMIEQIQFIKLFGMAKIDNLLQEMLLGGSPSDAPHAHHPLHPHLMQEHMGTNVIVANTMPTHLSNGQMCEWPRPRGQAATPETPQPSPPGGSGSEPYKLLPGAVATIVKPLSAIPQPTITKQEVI
Chain of Glucocorticoid receptor (Homo sapiens) (P04150 whole entry, looked up, the tested form may be a part): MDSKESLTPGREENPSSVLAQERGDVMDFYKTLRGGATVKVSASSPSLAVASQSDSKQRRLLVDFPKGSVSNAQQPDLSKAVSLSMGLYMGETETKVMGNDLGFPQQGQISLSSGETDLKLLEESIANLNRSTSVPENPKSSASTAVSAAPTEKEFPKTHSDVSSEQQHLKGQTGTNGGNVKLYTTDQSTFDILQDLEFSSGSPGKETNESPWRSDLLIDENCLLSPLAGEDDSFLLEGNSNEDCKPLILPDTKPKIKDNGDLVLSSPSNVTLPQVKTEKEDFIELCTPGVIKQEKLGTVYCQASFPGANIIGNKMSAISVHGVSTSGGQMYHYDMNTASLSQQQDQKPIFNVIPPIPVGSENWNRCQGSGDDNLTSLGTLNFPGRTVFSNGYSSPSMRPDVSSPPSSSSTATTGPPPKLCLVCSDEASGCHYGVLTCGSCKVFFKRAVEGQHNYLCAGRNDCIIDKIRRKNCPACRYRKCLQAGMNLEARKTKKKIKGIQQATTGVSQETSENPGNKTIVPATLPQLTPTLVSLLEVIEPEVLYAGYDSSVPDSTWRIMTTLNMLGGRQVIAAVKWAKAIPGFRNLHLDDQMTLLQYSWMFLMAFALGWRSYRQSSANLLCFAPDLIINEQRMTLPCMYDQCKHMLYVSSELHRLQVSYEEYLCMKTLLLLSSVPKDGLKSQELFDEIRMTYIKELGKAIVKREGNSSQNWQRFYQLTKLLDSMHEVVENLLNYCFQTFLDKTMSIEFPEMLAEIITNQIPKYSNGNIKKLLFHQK
Chain of Bile acid receptor (Homo sapiens) (Q96RI1 whole entry, looked up, the tested form may be a part): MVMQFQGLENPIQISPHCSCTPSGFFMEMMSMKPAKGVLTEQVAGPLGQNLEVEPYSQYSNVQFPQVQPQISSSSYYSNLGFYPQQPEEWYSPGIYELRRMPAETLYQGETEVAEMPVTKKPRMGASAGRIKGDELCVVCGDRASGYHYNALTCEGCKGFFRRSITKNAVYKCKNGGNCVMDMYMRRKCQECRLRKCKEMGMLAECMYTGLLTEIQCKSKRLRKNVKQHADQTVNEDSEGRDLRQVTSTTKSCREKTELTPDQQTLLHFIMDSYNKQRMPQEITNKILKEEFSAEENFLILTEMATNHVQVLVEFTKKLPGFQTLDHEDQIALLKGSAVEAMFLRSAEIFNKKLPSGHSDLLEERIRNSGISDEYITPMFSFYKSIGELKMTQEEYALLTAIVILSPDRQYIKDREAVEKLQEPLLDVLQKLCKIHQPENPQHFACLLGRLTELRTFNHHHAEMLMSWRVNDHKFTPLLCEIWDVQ
Chain of Transcriptional activator Myb (Homo sapiens) (P10242 whole entry, looked up): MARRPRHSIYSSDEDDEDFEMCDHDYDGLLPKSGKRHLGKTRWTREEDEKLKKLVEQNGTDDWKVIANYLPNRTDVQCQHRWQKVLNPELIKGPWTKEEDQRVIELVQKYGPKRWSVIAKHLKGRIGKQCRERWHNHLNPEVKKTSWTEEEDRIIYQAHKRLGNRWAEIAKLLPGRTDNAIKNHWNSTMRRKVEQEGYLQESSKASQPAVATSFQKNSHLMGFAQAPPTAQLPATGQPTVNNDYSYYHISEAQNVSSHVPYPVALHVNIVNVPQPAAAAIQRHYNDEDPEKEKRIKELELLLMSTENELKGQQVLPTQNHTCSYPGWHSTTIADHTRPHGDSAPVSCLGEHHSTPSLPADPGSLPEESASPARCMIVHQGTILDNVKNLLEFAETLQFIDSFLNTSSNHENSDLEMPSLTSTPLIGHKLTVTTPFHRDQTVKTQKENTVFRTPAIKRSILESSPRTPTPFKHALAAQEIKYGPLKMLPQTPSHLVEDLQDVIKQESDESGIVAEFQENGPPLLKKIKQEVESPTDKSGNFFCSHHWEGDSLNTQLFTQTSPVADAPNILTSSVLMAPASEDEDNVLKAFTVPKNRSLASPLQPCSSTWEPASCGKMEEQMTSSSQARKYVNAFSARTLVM
Chain of Oxysterols receptor LXR-beta (Homo sapiens) (P55055 whole entry, looked up, the tested form may be a part): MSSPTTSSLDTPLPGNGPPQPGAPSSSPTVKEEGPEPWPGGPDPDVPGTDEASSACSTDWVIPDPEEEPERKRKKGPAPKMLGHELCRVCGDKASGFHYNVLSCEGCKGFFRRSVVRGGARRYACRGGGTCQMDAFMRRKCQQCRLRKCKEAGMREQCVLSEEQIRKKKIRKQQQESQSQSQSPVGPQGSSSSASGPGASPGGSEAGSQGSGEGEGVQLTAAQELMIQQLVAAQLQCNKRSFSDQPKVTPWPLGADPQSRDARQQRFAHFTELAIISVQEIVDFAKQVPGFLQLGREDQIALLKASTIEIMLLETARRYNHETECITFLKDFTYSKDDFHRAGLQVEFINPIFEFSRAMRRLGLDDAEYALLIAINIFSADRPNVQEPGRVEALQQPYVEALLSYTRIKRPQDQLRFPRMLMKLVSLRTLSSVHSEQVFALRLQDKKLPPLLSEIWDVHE
Chain of Nuclear receptor subfamily 4 group A member 2 (Homo sapiens) (P43354 whole entry, looked up, the tested form may be a part): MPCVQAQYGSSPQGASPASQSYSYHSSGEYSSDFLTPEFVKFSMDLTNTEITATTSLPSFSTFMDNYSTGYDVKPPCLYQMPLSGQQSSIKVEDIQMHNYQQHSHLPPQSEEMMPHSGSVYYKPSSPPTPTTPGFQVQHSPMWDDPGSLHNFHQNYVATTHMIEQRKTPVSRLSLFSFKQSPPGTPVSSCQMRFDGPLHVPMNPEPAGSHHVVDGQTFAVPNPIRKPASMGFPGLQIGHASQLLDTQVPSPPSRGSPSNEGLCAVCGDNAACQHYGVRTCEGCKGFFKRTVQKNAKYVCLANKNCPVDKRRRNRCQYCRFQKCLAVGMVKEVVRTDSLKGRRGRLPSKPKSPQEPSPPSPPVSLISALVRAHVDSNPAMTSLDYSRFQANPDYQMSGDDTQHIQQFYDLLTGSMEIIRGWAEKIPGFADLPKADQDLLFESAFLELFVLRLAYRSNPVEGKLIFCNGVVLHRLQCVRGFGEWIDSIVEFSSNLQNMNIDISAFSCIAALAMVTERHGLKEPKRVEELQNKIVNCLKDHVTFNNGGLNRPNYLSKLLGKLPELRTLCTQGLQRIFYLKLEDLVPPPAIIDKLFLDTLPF

O=[N+]([O-])c1ccc(Oc2ccc(Cl)cc2Cl)cc1
inactive: [1] | [2] | [3] | [4] | [5]

CC(C)(C)C(O)(CCc1ccc(Cl)cc1)Cn1cncn1 (stereo not drawn)
inactive: [1] | [2] | [3] | [5]

CCCSC(=O)N(CCC)CCC
not listed: [3] | [8] | [9]
inactive: all other assays above

c1ccc(NNc2ccccc2)cc1
inactive: [1] | [7] | [3] | [5]

Oc1ccc2ccc3cccc4ccc1c2c34
inactive: [1] | [7] | [2] | [3] | [5]

ClC1=C(Cl)C2(Cl)C3C(Cl)C=CC3C1(Cl)C2(Cl)Cl (stereo not drawn)
inactive: [1] | [6] | [2] | [3] | [5]

CCCCCCCCOC(=O)c1ccc(C(=O)OCCCCCCCC)c(C(=O)OCCCCCCCC)c1
inactive: [1] | [8] | [7] | [4] | [5]

O=C(Oc1ccc(Br)cc1)N1CCN2CCC1CC2
inactive: [1] | [8] | [3] | [5]

c1ccc(N=Nc2ccccc2)cc1
inactive: [1] | [2] | [5]

CC(C)(OOC(C)(C)c1ccccc1)c1ccccc1
not listed: [1] | [3] | [7]
inactive: all other assays above

O=C(Nc1ccccc1)c1ccccc1I
inactive: [1] | [2] | [3] | [5]

C[C@]12C=CC3=C4CCC(=O)C=C4CC[C@H]3[C@@H]1CC[C@@H]2O
not listed: [1]
inactive: all other assays above

Oc1ccccc1Cl
not listed: [7] | [8] | [9]
inactive: all other assays above

CN(C)[C@@H]1C(=O)C(C(N)=O)=C(O)[C@@]2(O)C(=O)C3=C(O)c4c(O)cccc4[C@@](C)(O)[C@H]3C[C@@H]12
inactive: [9] | [8] | [6] | [5]

CCCCCOC(=O)c1ccccc1C(=O)OCCCCC
inactive: [1] | [2] | [3] | [4] | [5]

c1ccc(C2CO2)cc1 (stereo not drawn)
inactive: [1] | [3] | [4] | [5]

Clc1ccccc1Cl
inactive: [1] | [7] | [2] | [5]

C=CCc1ccc2c(c1)OCO2
not listed: [6] | [9]
inactive: all other assays above

CN(C)c1ccc(C(=O)c2ccc(N(C)C)cc2)cc1
inactive: [9] | [8] | [7] | [3] | [5]

Brc1ccc(Oc2ccccc2)cc1
inactive: [1] | [6] | [2] | [4] | [5]

c1ccc2c(c1)-c1cccc3cccc-2c13
inactive: [2] | [5]
active: [4] 160 µM

ClC1=C(Cl)[C@]2(Cl)[C@H]3[C@H]([C@@H]4C=C[C@H]3C4)[C@@]1(Cl)C2(Cl)Cl
inactive: [7] | [4] | [5]

[O-][Cl+]O
not listed: [1] | [6] | [9]
inactive: all other assays above

COC(=O)c1ccccc1N
inactive: [8] | [5]

Cc1ccc(N)c(N)c1
inactive: [2] | [5]

O=C(O)C1C2CCC(O2)C1C(=O)O (stereo not drawn)
not listed: [1] | [3] | [9]
inactive: all other assays above

CCOc1cccc(C2(N3CCN(c4ccccc4)CC3)CCC(C)CC2)c1 (stereo not drawn)
inactive: [2] | [5]

OCCCBr
inactive: [6] | [7] | [2] | [4] | [5]

CC(C)N(Cc1ccccc1)C(=O)C(C)(C)C
inactive: [9] | [4] | [5]

COc1cc(C=O)cc2c1[C@H](COC(N)=O)[C@]1(OC(C)=O)ON2C[C@H]2[C@@H]1N2C(C)=O
active: [5] 2.77 µM
inactive: [8] | [7] | [2] | [3]

Cc1ccc([N+](=O)[O-])cc1
inactive: [2] | [5]

CCC12COCN1COC2
inactive: [8] | [6] | [7] | [5]

N#CC(Br)(Br)C(N)=O
inactive: [2] | [4] | [5]

O=Cc1ccco1
inactive: [8] | [7] | [4] | [5]

CCCCC(CC)COC(=O)c1ccc(C(=O)OCC(CC)CCCC)c(C(=O)OCC(CC)CCCC)c1 (stereo not drawn)
inactive: [6] | [2] | [4] | [5]

CC(O)CCO (stereo not drawn)
not listed: [1] | [8] | [9]
inactive: all other assays above

C1=Cc2cccc3cccc1c23
not listed: [1] | [8] | [9]
inactive: all other assays above

CNC(=O)Oc1cccc2c1OC(C)(C)C2
not listed: [1] | [2] | [9]
inactive: all other assays above

ClCCOCCCl
inactive: [9] | [6] | [3] | [4] | [5]

Clc1ccc(Cl)c(Cl)c1
inactive: [6] | [7] | [2] | [4] | [5]

CC(C)(C)OOC(=O)c1ccccc1
inactive: [6] | [2]
active: [5] 153 µM

C[N+](C)(C)CC1CO1 (stereo not drawn)
inactive: [6] | [3] | [5]

CCN(CC)N=O
inactive: [8] | [2] | [5]

CCN(CC)CCO
inactive: [6] | [2] | [4] | [5]

COC(=O)Nc1nc2ccccc2[nH]1
not listed: [1] | [8] | [9]
inactive: all other assays above

CS(=O)(=O)NC(=O)c1cc(Oc2ccc(C(F)(F)F)cc2Cl)ccc1[N+](=O)[O-]
inactive: [3] | [5]

OCCOCCO
inactive: [8] | [6] | [7] | [3] | [5]

From PubChem BioAssay (EPA / NIEHS)
